Data published in PubChem BioAssay (NCATS).
Inconclusive results are not listed. Values without a mark were called inactive. Activity calls are given as the source filed them. The call rests on the fitted dose curve; in most records, active means well fitted cell-killing curve with a large enough effect; inconclusive means small, poorly fitted or top-dose-only effect, or effect the other way; inactive means flat fitted curve, though single readings scatter.

Tested on: SKOV3
Experiment: Primary qHTS to identify gynecologic anti-cancer compounds using libraries of approved drugs and bioactive compounds (AID 1345084); further: nearly all actives have a fitted effect of over 55% in size
Conditions: Gynecologic cancer cell panel viability, ATPlite luminescence, 48 h; series mostly up to 57.5 µM; activity change, negative = cytotoxicity: at the top concentration
Procedure, shortened: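 Cell viability after 48 h drug treatment, ATPlite luminescence readout; five doses.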
On the % scale 0 is the no-effect control and ±100 the full control effect; potency means the concentration at half of the fitted maximal effect.

Compound | activity change, negative = cytotoxicity | Potency
CC1(C)C[C@H](O)C[C@@]2(C)[C@H]1[C@H](O)C=C1COC(=O)[C@@]12O | -31.8% | 
CC(=O)OC12CC(C)C(OC(=O)c3ccccc3)C1/C=C(/C)C(OC(=O)c1ccccc1)CC(=O)C(C)(C)/C=C/C(C)C2=O (stereo unspecified) | 8.84% [at 25.3 µM] | 
C/C=C(\C)C(=O)OC[C@H]1O[C@@H](O[C@H]2[C@@H](O[C@H]3O[C@H](COC(=O)/C(C)=C/C)[C@@H](O)[C@H](O)[C@H]3O[C@@H]3O[C@H](CO)[C@@H](O)[C@H](OC(=O)/C(C)=C/C)[C@H]3O)O[C@H](COC(=O)/C(C)=C/C)[C@@H](O)[C@@H]2O)[C@H](O)[C@@H](O)[C@@H]1O | 3.76% [at 11.6 µM] | 
COc1ccc(C(=O)OC2C3C=COC(OC4OC(CO)C(O)C(O)C4O)C3C3(CO)OC23)cc1OC (stereo unspecified) | -2.53% [at 25.3 µM] | 
N#Cc1cccc(-c2nc(-c3cccnc3)no2)c1 | 7.18% [at 25.3 µM] | 
Cc1oc2nc3c(c(NC(=O)CN4CCCC4=O)c2c1C)CCCC3 | 21.1% | 
O=C(/C=C/c1ccc(O)c(O)c1)OC[C@H]1O[C@@H](OC2CCCCC2O)[C@H](O)[C@@H](O)[C@@H]1O (stereo partly specified) | 23.5% [at 25.3 µM] | 
Cc1cccc(-c2nn3c(c2-c2ccnc4ccc(C(N)=O)cc24)CCC3)n1 | 0% | 
NC1=NC2(c3cc(NC(=O)c4ccc(F)cn4)ccc3F)COCC2CS1 (stereo unspecified) | 0.0644% | 
CC(CNS(=O)(=O)C(C)C)c1ccc(-c2ccc(C#N)cc2)cc1 (stereo unspecified) |  | 8.91 µM (active)
COC1CC(O[C@H]2CC[C@@]3(C)C(=CC[C@]4(O)C3[C@H](O)[C@@H](O)[C@]3(C)[C@@H]([C@H](C)O)CC[C@@]34O)C2)OC(C)C1OC1CC(OC)C(OC2CC(OC)C(OC3OC(C)C(OC4OC(CO)C(O)C(O)C4O)C(OC)C3O)C(C)O2)C(C)O1 (stereo partly specified) | 1.02% [at 11.6 µM] | 
